Compounds with a hit are over-represented: about 3.9% of the library has one in this group of screens.
HSF1 inh – HSF1 inhibition. NIH3T3-HGL HSE-luciferase, MG132-induced, luminescence 8 h; active compounds read low. actives 0.77% (n = 300,000). activity change, negative = inhibition, % at 7.5 µM (by protocol);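 active = more than half of replicate wells show activity change below -50%, luminescence cut by over half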;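 also: luciferase reports HSF-1 transcriptional activity via heat shock element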
Wnt bcat act – Wnt/beta-catenin pathway activation; AID 743398; actives 1.2% (n = 300,000); Wnt/beta-catenin reporter cell assay, activator, plate reader; activation, % at 9.35 µM; in the data active = activation above about 30%, passing the limit was not always enough
esBAF inh – inhibitors of esBAF chromatin remodeling in mouse ES cells; Bmi1-luciferase knock-in reporter, 24 h; 100% = twice the neutral-well signal; reporter increase, % at 12.5 µM; actives 2% (n = 350,000); AID 602393; in the data active = activation above about 40%;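 also: a rise in the Bmi1 reporter signal indicates esBAF inhibition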
HSF-1 act – increases HSF-1 driven luciferase reporter signal | NIH3T3-HGL HSF-1 luciferase reporter, MG132, 8 h; 100% = twice DMSO control signal | activation, % at 9 µM | actives 1.7% (n = 300,000) | AID 504408;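 active = mean replicate activation of at least 50% with a set share of replicates each reaching 50%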
MITF TRPM1 HTS – MITF TRPM1 promoter activation in melanoma cells. actives 0.75% (n = 300,000). AID 588334. activation, % at 12.5 µM. SK-MEL-5 TRPM1-promoter luciferase, 24 h; % of positive control, neutral wells = 0;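 active = mean activation of at least 80% with every replicate also reaching 80%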
Of the large screens only hits and unclear results are named; the others gave an inactive call.

O=C(Nc1ccc(F)cc1)N1C[C@@H]2[C@H](c3ccccc31)[C@@H](CO)N2C(=O)c1cccnc1	none (no result: HSF1 inh, Wnt bcat act, HSF-1 act, MITF TRPM1 HTS)
CN(C)c1ccc(-c2nnn(Cc3ccccc3Br)n2)cc1	esBAF inh 93.7
O=C(Nc1ccc(Oc2ccccc2)cc1)C1CCCO1 (centres undefined)	esBAF inh 52 (no result: Wnt bcat act)
Cc1nc(-c2cc(-c3ccc(Cl)cc3)no2)cs1	Wnt bcat act 36, HSF-1 act 71 (no result: esBAF inh)
Cc1cnc(NC(=O)c2sc(Nc3ccccc3)nc2N)o1	Wnt bcat act 38 (no result: esBAF inh, MITF TRPM1 HTS)
C/C=C/c1ccc2c(c1)O[C@@H](CN(C)C(=O)NC(C)C)[C@H](C)CN([C@@H](C)CO)S2(=O)=O	none (no result: HSF1 inh, Wnt bcat act, HSF-1 act, MITF TRPM1 HTS)
O=C(CCc1nnc(C2CCCCC2)o1)N1CCN(C2CCCCC2)CC1	none (no result: esBAF inh)
Cc1ccc(/C=C/C(=O)Nc2ccc(N(C)C)cc2)o1	esBAF inh 52.0, MITF TRPM1 HTS 114.9 (no result: Wnt bcat act)
CC(=O)Nc1ccc2c(c1)C(=Nc1cccc(C)c1)c1ccccc1-2	Wnt bcat act 34 (no result: HSF1 inh, HSF-1 act)
O=C(COC(=O)c1cccc(NC(=O)c2ccco2)c1)c1ccc(Br)cc1	Wnt bcat act 43 (no result: MITF TRPM1 HTS)
CN(C)CC(=O)Nc1ccc2c(c1)[C@H]1C[C@@H](CC(=O)NCCc3ccccc3)O[C@H](CO)[C@H]1O2	none (no result: HSF1 inh, Wnt bcat act, HSF-1 act, MITF TRPM1 HTS)
COc1ccccc1NC(=S)NC(=O)/C=C/c1ccco1	none (no result: esBAF inh)
CCn1cc(Br)c(C(=O)Nc2ccc(F)c(Cl)c2)n1	esBAF inh 58 (no result: MITF TRPM1 HTS)
O=S(=O)(/N=C(\c1ccccc1)N1CCOCC1)c1ccc(Cl)cc1	none (no result: esBAF inh)
COc1ccc(-c2nnn(CC(=O)N3CCOCC3)n2)cc1	none
COc1cccc(/C=C/C(=O)c2c(O)cc(C)oc2=O)c1O	none
CCc1cc2c(=O)c(-c3cnn(-c4ccccc4)c3)c(C)oc2c(CN2CCCCC2)c1O	HSF-1 act inconclusive (no result: MITF TRPM1 HTS)
Cc1cc(=O)oc2cc(OCC#N)ccc12	HSF1 inh -56
CCOC(=O)c1ccc(NC(=S)N(Cc2cccnc2)Cc2ccco2)cc1	none
CCOC(=O)c1c(NC(=O)c2nn(CC)cc2Br)c(C#N)nn1-c1ccccc1	HSF-1 act 52 (no result: Wnt bcat act)
CCOC(=O)N1CCC(NC(=O)c2cc3sccc3n2CC)CC1	none
O=C(O)c1cncc(C#CCC2CCCCC2)c1	esBAF inh 61.2
COc1ccc(OC)c(NC(=O)c2cc(-c3cc(C)ccc3O)n[nH]2)c1	none
Clc1ccc(-c2cn3cc(Br)ccc3n2)cc1Cl	none (no result: esBAF inh)
C[C@@H]1CN([C@@H](C)CO)C(=O)c2cc(/C=C/c3ccccc3)cnc2O[C@H]1CN(C)Cc1cncnc1	none (no result: HSF1 inh, Wnt bcat act, HSF-1 act, MITF TRPM1 HTS)
C[C@@H]1CCCCO[C@H](CN(C)CC2CCCCC2)[C@H](C)CN([C@H](C)CO)C(=O)c2cc(NC(=O)Cc3ccccc3)ccc2O1	none (no result: HSF1 inh, Wnt bcat act, HSF-1 act, MITF TRPM1 HTS)
Cc1ccc(C2(C)NC(=O)N(CC(=O)Nc3ccc(-c4nc5ccc(C)cc5s4)cc3)C2=O)cc1 (centres undefined)	Wnt bcat act 38 (no result: esBAF inh)
CC(=O)Oc1ccc(Cn2cnc3cc4ccccc4cc32)cc1	HSF-1 act 68 (no result: MITF TRPM1 HTS)
O=C(N/N=C/c1cccc(Cl)c1Cl)Nc1ccccc1	esBAF inh 50
Cc1ccc(NC(=O)CNC(=O)c2ccco2)cc1	esBAF inh 42
CN(C)c1ccnc2sc3c(SCc4ccc(Cl)cc4)ncnc3c12	MITF TRPM1 HTS 91 (no result: Wnt bcat act, esBAF inh)
COc1cccc(S(=O)(=O)N2CC[C@@H]3[C@H](CO)Nc4ccc(C5=CCCCC5)cc4[C@@H]32)c1	none (no result: HSF1 inh, Wnt bcat act, HSF-1 act, MITF TRPM1 HTS)
COc1ccc(-n2nc(C(=O)NCC(=O)N3CCN(c4ccccc4)CC3)c3ccccc3c2=O)cc1OC	esBAF inh 45
C[C@@H]1CN([C@H](C)CO)C(=O)c2cc(/C=C/c3ccccc3)cnc2O[C@@H]1CN(C)Cc1ccccc1F	none (no result: HSF1 inh, Wnt bcat act, HSF-1 act, MITF TRPM1 HTS)
Cc1cccc(-c2cc3nc(C)cc(NCCCn4ccnc4)n3n2)c1	none
Cc1nnc(-c2cnn(-c3ccccc3)c2N)n1Cc1cccc(C(F)(F)F)c1	HSF1 inh -60 (no result: Wnt bcat act, MITF TRPM1 HTS)
Oc1ccc(Cl)c2cccnc12	none (no result: HSF1 inh, HSF-1 act)
CSc1ccc(C(=O)/C=C/c2ccc(N)cc2)cc1	Wnt bcat act 66.9, esBAF inh 65.6
C[C@@H]1CN([C@@H](C)CO)C(=O)c2cc(NC(=O)Cn3cnnn3)ccc2O[C@@H]1CN(C)Cc1ccc(Cl)c(Cl)c1	none (no result: HSF1 inh, Wnt bcat act, HSF-1 act, MITF TRPM1 HTS)
Cn1nc(C(=O)NCc2ccc(F)cc2)c2c1-c1ccccc1S(=O)(=O)C2	none
COc1ccc(CN(C)C[C@H]2Oc3ccc(NC(=O)Cc4cn(C)c5ccccc45)cc3C(=O)N([C@@H](C)CO)C[C@H]2C)cc1	none (no result: HSF1 inh, Wnt bcat act, HSF-1 act, MITF TRPM1 HTS)
C/C=C/c1cnc2c(c1)C(=O)N([C@@H](C)CO)C[C@@H](C)[C@@H](CN(C)Cc1ccc(F)cc1)O2	none (no result: HSF1 inh, Wnt bcat act, HSF-1 act, MITF TRPM1 HTS)
O=S(=O)(/N=C(/c1ccccc1Cl)N1CCOCC1)c1ccccc1	HSF1 inh -58
C[C@@H]1CCCCO[C@H](CN(C)C(=O)CCC(F)(F)F)[C@H](C)CN([C@@H](C)CO)C(=O)c2cc(NS(C)(=O)=O)ccc2O1	none (no result: HSF1 inh, Wnt bcat act, HSF-1 act, MITF TRPM1 HTS)
CCOC(=O)c1csc(-c2ccc3c(c2)CCO3)n1	Wnt bcat act 40 (no result: esBAF inh, MITF TRPM1 HTS)
COc1ccc(O)c(/C=N/Nc2nc3ccccc3[nH]2)c1	HSF-1 act 236 (no result: esBAF inh)
S=c1[nH]nc(-c2ccncc2)n1/N=C/c1cn(-c2ccccc2)nc1-c1ccc(Cl)cc1	Wnt bcat act 48 (no result: esBAF inh, MITF TRPM1 HTS)
CC1(C)CC(=O)c2cc(OCC(=O)O)ccc2O1	none
C/C=C/c1ccc([C@@H]2[C@@H](CO)N(C(=O)C3CC3)[C@H]2CN(CC)C(C)=O)cc1	none (no result: HSF1 inh, Wnt bcat act, HSF-1 act, MITF TRPM1 HTS)
CCN(CC)c1ccc(/C=N/NC(=O)Nc2ccccc2)cc1	Wnt bcat act 43, HSF-1 act inconclusive (no result: esBAF inh)
COc1cccc(OCc2cc(C(=O)N3CCCC3c3ccccn3)no2)c1 (centres undefined)	esBAF inh 60
Cc1ccccc1OCc1nnc2c3cnn(C)c3ncn12	esBAF inh 54.2, MITF TRPM1 HTS 89.5 (no result: Wnt bcat act)
CCOC(=O)c1ccc(NC(=O)N(CC)CC)cc1	Wnt bcat act 49
CNS(=O)(=O)c1ccc(NCC2COc3ccccc3O2)c([N+](=O)[O-])c1 (centres undefined)	esBAF inh 44 (no result: Wnt bcat act)
CCOC(=O)N1CCN(C(=O)CN2C(=O)COc3ccc(S(=O)(=O)N4CCOCC4)cc32)CC1	HSF-1 act 58
CCOC(=O)N1CCN(C(=O)CNC(=O)c2nn(-c3ccc(OC)c(Cl)c3)c(=O)c3ccccc23)CC1	none
